Our source for the Potency and % pathology change, negative = correction values is PubChem BioAssay (NCATS).

Results filed as inconclusive are left out. Entries that show only a call come without a potency. Unmarked numbers belong to inactive results. Active and inactive are the calls of the source. The call rests on the fitted dose curve.
Potency means the concentration at half of the fitted maximal effect.

A short description of this experiment: A High-Content qHTS Against Drug Library for the Identification of Small Molecules that Inhibit DYT1 Early Onset Primary Dystonia-Associated Cell Pathology (AID 1645839). The note with it: HEK293 Flp-In EGFP-delE TorsinA, punctate imaging, 48 h; series mostly up to 46.1 µM. The source says: Nicole Calakos M.D., Ph.D.
Duke University School of Medicine, Durham, NC
In DYT1 dystonia due to delGAG in the TOR1A gene, there is a robust and widely replicated finding of TorsinA protein mislocalization caused when the mutant protein is in excess of the wildtype protein (1-7). Stable HEK293 cell lines were created that replicate this phenomenon. Inducible expression of an EGFP-hu delE TorsinA encoding cDNA causes pronounced punctate cellular distribution. […] This phenotypic difference in EGFP-huTorsinA fusion protein distribution serves as an indicator of cell pathology. […] RNAi screen results with the assay were validated in DYT1 patient cell phenotypes, intersected with a known dystonia gene, and led to discovery of new human genetic dystonia associations.
The bioassay described herein is a high-content image screen with two readouts. The "%pathology" readout is the primary qHTS data channel, while the "cellcount" is the counterscreen qHTS channel. Desired active compounds are those that show inhibition in %pathology channel but no activity or minimal toxicity in cellcount readout.
1. Kustedjo, K., Bracey, M.H., and Cravatt, B.F. (2000). […] J. Biol. Chem. 275, 27933 - 27939.
2. Bragg, D.C., Kaufman, C.A., Kock, N., and Breakefield, X.O. (2004). Inhibition of N-linked glycosylation prevents inclusion formation by the dystonia-related mutant form of torsinA. Mol. Cell. Neurosci. 27, 417 - 426.
3. Gonzalez-Alegre, P., and Paulson, H.L. (2004). Aberrant Cellular Behavior of Mutant TorsinA Implicates Nuclear Envelope Dysfunction in DYT1 Dystonia. J. Neurosci. 24, 2593 - 2601.
4. Goodchild, R.E., and Dauer, W.T. (2004). Mislocalization to the nuclear envelope: an effect of the dystonia-causing torsinA mutation. Proc. Natl. Acad. Sci. U. S. A. 101, 847 - 852.
5. Kock, N., Allchorne, A.J., Sena-Esteves, M., Woolf, C.J., and Breakefield, X.O. (2006). RNAi blocks DYT1 mutant torsinA inclusions in neurons. Neurosci. Lett. 395, 201 - 205.
6. Hewett, J.W., Nery, F.C., Niland, B., Ge, P., Tan, P., Hadwiger, P., Tannous, B.A., Sah, D.W.Y., and Breakefield, X.O. (2008). siRNA knock-down of mutant torsinA restores processing through secretory pathway in DYT1 dystonia cells. Hum. Mol. Genet. 17, 1436 - 1445.
7. Calakos, N., Patel, V.D., Gottron, M., Wang, G., Tran-Viet, K.N., Brewington, D., Beyer, J.L., Steffens, D.C., Krishnan, R.R., and Zuchner, S. (2010). Functional evidence implicating a novel TOR1A mutation in idiopathic, late-onset focal dystonia. J. Med. Genet. 47, 646 - 650.
8. Rittiner* JE, Caffall* ZF, Hernandez-Martinez R, Sanderson SM, Pearson JL, Tsukayama KK, Liu AY, Xiao C, Tracy S, Shipman MK, Hickey P, Johnson J, Scott B, Stacy M, Saunders-Pullman R, Bressman S, Simonyan K, Sharma N, Ozelius LJ, Cirulli ET, Calakos N. Functional Genomic Analyses of Mendelian and Sporadic Disease Identify Impaired eIF2alpha Signaling as a Generalizable Mechanism for Dystonia. Neuron. 2016 Dec 21;92(6):1238-1251. doi: 10.1016/j.neuron.2016.11.012. Epub 2016 Dec 8. PMID: 27939583; PMCID: PMC5320521.
High-content, High-throughput Drug Screening Assay
The TorsinA mislocalization assay was modified from the previously published assay to accommodate compound testing in 1536 well format.1 Briefly, Flp-In T-REx 293 cells from Invitrogen in which a single copy of a cDNA is recombined into a specific genomic locus was used to create tetracycline-inducible expression of cDNA encoding either EGFP-hTOR1A (WT) or EGFP-delE hTOR1A (DYT1). WT and DYT1 cells were diluted to a concentration of 2 x 10^5 cells/mL in reduced serum media (DMEM High Glucose containing 1% tetracycline-tested FBS, 2 mM L-Glutamine, and 1% Penicillin/Streptomycin). 4 µl of WT cells and 4 µl of DTY1 cells were added to column 1 and columns 2-48, respectively, of a poly-D-lysine-coated, low base, black, clear bottom 1536 well plate (Corning, Corning, NY) using the BioRAPTR FRD Microfluidic Workstation (Beckman Coulter, Indianapolis, IN). The final cell number was 800 cells/well. […]
(qHTS replaces the single test concentration by a dilution series.)
Regarding `CCN(CC)C(=O)Nc1ccc(OCC(O)CNC(C)(C)C)c(C(C)=O)c1` (stereo not given), the Potency entry was “inactive”. Regarding `CCCOC(=O)c1ccccc1`, the Potency entry was “inactive”. Still for that read-out and setting: the same measure for `O=C(O)c1ccccc1O`: “inactive”. Take `C[C@]12CC[C@@H]3c4ccc(O)cc4CC[C@H]3[C@@H]1CC[C@@H]2OC(=O)CCC1CCCC1`: the Potency result is “inactive”. As for `CC1=C(CC(=O)O)c2cc(F)ccc2/C1=C\c1ccc(S(C)(=O)=O)cc1`, the Potency entry is “inactive”.

For the compound `CC1=C(C/C=C(\C)CCC[C@H](C)CCC[C@H](C)CCCC(C)C)C(=O)c2ccccc2C1=O`, the Potency result was “inactive”. On the same count and under the same terms, the same measure for `O=C(CCCN1CCN(c2ccccn2)CC1)c1ccc(F)cc1`: “inactive”; for `CS(=O)(=O)c1ccc([C@@H](O)[C@@H](CF)NC(=O)C(Cl)Cl)cc1`: “inactive”. On the same count and under the same terms, under `COCCOC(=O)C1=C(C)NC(C)=C(C(=O)OC/C=C/c2ccccc2)C1c1cccc([N+](=O)[O-])c1` (stereo not given) stands 11.2 µM (active). Regarding `Cc1ncc(COP(=O)(O)O)c(C=O)c1O`, the Potency result is “inactive”. Same read-out and setting: under `COC(=O)[C@H]1[C@H]2C[C@@H]3c4[nH]c5cc(OC)ccc5c4CCN3C[C@H]2C[C@@H](OC(=O)COc2ccc(OC)cc2)[C@@H]1OC` stands “inactive”; under `C[C@H](NC(CCc1ccccc1)C(=O)O)C(=O)N1CCC[C@H]1C(=O)O` (stereo not given in full), “inactive”; under `COc1cc2[nH]c(=O)[nH]c(=O)c2cc1OC`, “inactive”. As for `N[C@@H](CSSC[C@H](N)C(=O)O)C(=O)O`, the % pathology change, negative = correction was 10.2% [at 0.369 µM]. Regarding `C=CCn1c(=O)n([C@@H]2O[C@H](CO)[C@@H](O)[C@H]2O)c2nc(N)[nH]c(=O)c21`, the Potency entry is “inactive”. On the same count and under the same terms, the same measure for `CCCCCCCCCCCCOS(=O)(=O)O`: “inactive”. Still for that read-out and setting: the same measure for `CC(C)(C)C(=O)NCCCC(=O)O`: “inactive”.

For the compound `NC(N)=NCCC[C@H](N)C(=O)O`, the % pathology change, negative = correction was 17.5% [at 4.63 µM]. Regarding `CC(C)c1c(C(=O)Nc2ccccc2)c(-c2ccccc2)c(-c2ccc(F)cc2)n1CC[C@@H](O)C[C@@H](O)CC(=O)O`, the Potency result was “inactive”. As for `Cn1c(=O)c2c(ncn2CC2OCCO2)n(C)c1=O`, the Potency result was “inactive”.

`OC[C@H]1O[C@@H](O[C@@H]2[C@@H](CO)O[C@](O)(CO)[C@H]2O)[C@H](O)[C@@H](O)[C@H]1O`: the Potency result is “inactive”. Turning to `CC1(C)Oc2ccc(C#N)cc2[C@@H](N2CCCC2=O)[C@@H]1O`, the Potency entry was “inactive”. Same read-out and setting: under `CCOC(CN1CCN(CC(C)C(=O)c2ccccc2)CC1)c1ccccc1` (stereo not given) stands “inactive”; under `CC[N+](CC)(CC)CCOc1ccc(/C=C/c2ccccc2)cc1`, “inactive”. Consider `CCCCOC(=O)c1ccc(O)cc1`, for which the Potency result was “inactive”. For `CC(C(O)c1ccc(O)cc1)N1CCC(Cc2ccccc2)CC1` (stereo not given), the Potency result was “inactive”.

In the case of `CCN(CC)CCOC(=O)C1(C2CCCCC2)CCCCC1`, the Potency entry was “inactive”.

As to `NCCNCCNCCN`, the Potency result is “inactive”. In the case of `CNCCC(Oc1ccc(C(F)(F)F)cc1)c1ccccc1` (stereo not given), the Potency was 12.6 µM (active).

Consider `O=C1O[C@H]([C@@H](O)CO)C(O)=C1O`, for which the Potency entry is “inactive”. Same read-out and setting: under `CC(C)(C)NCC(O)COc1ccc(NC(=O)NC2CCCCC2)cc1` (stereo not given) stands “inactive”; under `NC(=O)c1ncn([C@@H]2O[C@H](CO)[C@@H](O)[C@H]2O)n1`, “inactive”; under `CCn1cc(C(=O)O)c(=O)c2cnc(N3CCNCC3)nc21`, “inactive”.

As for `O=c1cc(CO)occ1O`, the Potency entry is “inactive”. On to `O=C1c2c(O)cccc2Cc2cccc(O)c21`, for which the Potency entry is “inactive”. Take `CCCCN(CCCC)CCCOC(=O)c1ccc(N)cc1`: the Potency entry was “inactive”. As for `OCC(O)CN1CCN(c2ccccc2)CC1` (stereo not given), the Potency result was “inactive”. As for `OCCN1CCN(CCCN2c3ccccc3Sc3ccc(Cl)cc32)CC1`, the Potency is 3.98 µM (active). As for `c1ccc(CN(CC2=NCCN2)c2ccccc2)cc1`, the Potency entry was “inactive”. Still for that read-out and setting: under `CCN(CC)CCNC(=O)c1cc(Cl)c(N)cc1OC` stands “inactive”.
